# Bioassay records (PubChem)
# Casp7 inh = qHTS Assay for Allosteric/Competitive Inhibitors of Caspase-7. P55210. recombinant caspase-7, Ac-DEVD-AFC fluorescence rate. Potency, µM (series often up to 57.5 µM), hits mostly inhibitors. hit rate 0.02% among 75,000. AID 889, 2007; active = well fitted inhibition curve with a large enough effect in the main read-out, with a control signal flat, not every such curve was filed as active; inconclusive = small, poorly fitted or top-dose-only effect, or a change in a side signal
# USP2a inhib = qHTS Assay for Inhibitors of Ubiquitin-specific Protease USP2a; Ubiquitin carboxyl-terminal hydrolase 2 (Homo sapiens), O75604; USP2a enzymatic assay, qHTS inhibition; Potency, µM (doses to about 38.3 µM), hits mostly inhibitors; hit rate 0.1% among 60,000; AID 927, 2007; note: nearly all actives have a fitted effect of over 60% in size
#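 Coupled readout: USP2-cleaved Ub-PLA2 (20nM final) turns over NBD C6-HPC (20uM final), Ex 460nm/Em 535nm after 2.5 h, time-zero read flagging artifacts. Enzyme (20nM final, pH 8.0 Tris) given 30 min RT with compound first; NEM defines full inhibition.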
# Casp1 inh = qHTS Assay for Allosteric/Competitive Inhibitors of Caspase-1; P29466; Caspase-1 enzyme, Ac-WEHD-AFC fluorogenic rate; Potency, µM (series often up to 57.5 µM), hits mostly inhibitors; hit rate 0.03% among 75,000; AID 900, 2007
# 15-hLO-2 inh = qHTS Assay for Inhibitors of 15-hLO-2 (15-human lipoxygenase 2); hit rate 0.56% among 110,000; Potency, µM (titrated, usually from 57.1 µM), hits mostly inhibitors; Polyunsaturated fatty acid lipoxygenase ALOX15B (Homo sapiens), O15296; purified 15hLO-2, xylenol orange hydroperoxide absorbance; note: nearly all actives have a fitted effect of over 60% in size
#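 Purified human 15hLO-2 (50 nM final) preincubated with compounds 15 min at room temperature in 25 mM Hepes pH 7.5, 0.01% Triton X-100, then 45 uM arachidonic acid added for 90 min; hydroperoxide detected via ferrous/xylenol orange, 573/405 nm absorbance ratio.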
# UbGFP stabilizer = Ubiquitin-GFP Assay. Ubiquitin-GFP reporter cells, proteasome inhibition, GFP fluorescence; response scale: untreated = 0%, 10 µM MG-132 = 100%. Potency, µM (doses to about 45.9 µM), usual class: activators. 67,000 tested, under 10 active. AID 526, 2006; active = well fitted activation curve with a large enough effect, not every such curve was filed as active; inconclusive = small, poorly fitted or top-dose-only effect, or another doubt; inactive = no such curve, though single readings can be large or run the other way
#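 Reporter cells (U2OS, ubiquitin-G76V-GFP fusion) are plated overnight, then treated 4 hr at 37 °C with compound titrations from 46 uM down to 2.9 nM. Activity is scaled against untreated cells and 10 uM MG-132.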
# ALOX15 inhib = qHTS Assay for Inhibitors of 15-hLO (15-human lipoxygenase); Polyunsaturated fatty acid lipoxygenase ALOX15 (Homo sapiens), P16050; purified 15hLO-1, xylenol orange hydroperoxide absorbance; AID 887, 2007; Potency, µM (series often up to 57.1 µM), usual class: inhibitors; hit rate 1.4% among 74,000; note: nearly all actives have a fitted effect of over 55% in size
# Target sequence (P16050 whole entry, looked up): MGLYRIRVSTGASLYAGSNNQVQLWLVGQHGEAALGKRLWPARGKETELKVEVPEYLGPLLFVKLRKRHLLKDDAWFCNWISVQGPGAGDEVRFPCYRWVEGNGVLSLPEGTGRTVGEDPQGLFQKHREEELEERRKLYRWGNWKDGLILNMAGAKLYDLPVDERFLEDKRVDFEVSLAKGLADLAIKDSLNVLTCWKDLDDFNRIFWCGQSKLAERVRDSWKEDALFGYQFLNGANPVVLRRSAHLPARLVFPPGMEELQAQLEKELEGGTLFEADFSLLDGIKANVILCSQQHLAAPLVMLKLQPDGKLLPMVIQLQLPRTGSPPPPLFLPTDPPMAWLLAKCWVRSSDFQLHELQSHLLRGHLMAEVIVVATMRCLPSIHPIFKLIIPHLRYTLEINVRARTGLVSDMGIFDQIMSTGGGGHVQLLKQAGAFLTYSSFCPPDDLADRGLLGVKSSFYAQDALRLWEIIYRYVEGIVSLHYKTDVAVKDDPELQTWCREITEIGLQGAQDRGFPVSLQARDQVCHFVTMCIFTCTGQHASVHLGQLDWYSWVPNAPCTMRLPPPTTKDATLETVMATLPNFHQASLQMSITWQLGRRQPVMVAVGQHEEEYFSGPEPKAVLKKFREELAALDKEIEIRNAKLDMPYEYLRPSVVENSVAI
#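 Inhibition is scored from a chromogenic endpoint. After 15 min enzyme-compound contact, arachidonic acid (50 uM final) reacts 6 min with 40 nM 15hLO-1 at room temperature, then Fe-XO reagent is added for 30 min and absorbance ratio recorded.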
# Hits are given with their value; 0 = inactive; ? = inconclusive; - = not tested or not shown; [ ] = another dose, or the depositor's remark. Many of the other results were omitted from the sample, so hits are more common in it than they were. Unless noted, calls come from the whole dose curve; as a rule, active = well fitted curve in the direction sought with a large enough effect; inconclusive = small, poorly fitted or top-dose-only effect, or another doubt; inactive = no such curve, though single readings can be large; an effect the other way counts as inactive or inconclusive.
SMILES,Casp7 inh,USP2a inhib,Casp1 inh,15-hLO-2 inh,UbGFP stabilizer,ALOX15 inhib
CC(=O)O[C@@H]1CC(C)=C2[C@H]1[C@H](C)CC[C@H]2/C=C(\C)C(=O)O,0,-,0,0,-,0
CCOC(=O)CSc1nc2ccc(N3CCOCC3)cc2c(=O)n1Cc1ccc2c(c1)OCO2,?,0,-,0,0,20µM
O=C(O)CCn1nnc(-c2cccs2)n1,0,0,0,0,0,0
COc1c(-c2coc3cc4c(cc3c2=O)CC(O)C(C)(C)O4)ccc2c1C=CC(C)(C)O2 (configuration not stated),0,0,0,?,-,0
O=C(Sc1nnc(-c2ccccc2)o1)N1c2ccccc2Sc2ccccc21,0,0[7.66 µM],0,-,0[9.17 µM],2.5µM
COc1cc2c(cc1OC)-c1cc(NCc3ccccn3)nc(=O)n1CC2,0,?,0,0,-,13µM
OC[C@@H]1NC[C@@H](O)[C@H]1O,0,0,0,0,0,0
Cc1ccccc1-c1nc(N2CCN(C)CC2)c2ccccc2n1,0,0,0,0,0,0
CCOC(=O)CSc1cc(=O)n(C)c2cc(Cl)ccc12,0,0,0,0,0,13µM
CN=C1N[C@H](c2ccccc2)N(c2ccccc2)S1,0,-,0,25µM,0,0.79µM
Cc1ccc2[nH]c(=O)c(C(c3nnnn3CC3CCCO3)N3CCCc4ccccc43)cc2c1 (configuration not stated),0,0,0,0,0,1.3µM
COc1cccc(OC)c1OCCNC[C@@H]1CSc2ccccc2O1,0,0,0,0,0,0
CN1CCN(c2ccnc(-c3ccoc3)n2)CC1,0,0,0,?,0,16µM
c1ccc2c(c1)CCN(c1nc3cc4c(cc3s1)OCO4)C2,0,0,0,0,0,10µM
COc1cccc(C2=NC(C)(C)NC(c3ccccc3O)C2)c1 (configuration not stated),0,0,?,0,0,32µM
CCOC(=O)CCN1C(=O)[C@H]2[C@H]3[C@H](O)[C@H](O)C/C(=N/OCc4ccccc4)[C@H]3CC[C@@H]2C1=O,0[11.5 µM],-,0[11.5 µM],-,-,0[11.4 µM]
COc1ccc(-c2c3c(=O)n(C)c(=O)n(C)c3cn2C2CCCCC2)cc1,0,0,0,0,0,25µM
CCOc1cccc(C(=O)c2ccc(O)c(O)c2O)c1,0,0,0,?,-,13µM
NC(=O)C1=CN([C@@H]2O[C@@H](COP(=O)(O)OP(=O)(O)OC[C@@H]3O[C@H](n4cnc5c(N)ncnc54)[C@@H](OP(=O)(O)O)[C@@H]3O)[C@H](O)[C@@H]2O)C=CC1,0,0,0,0,0,0
Cc1cc(C)cc(OCC(=O)Nc2ccc(N3CCCC3)cc2)c1,0,-,0,0,-,0
Cc1ccc(C2C(C#N)=C(N)Oc3n[nH]c(-c4cccs4)c32)s1 (configuration not stated),0,0,0,0,0,25µM
COc1cccc(C(=O)Nc2ccc(C)cc2)c1,0,0,0,0,0,0
C/C(=N/O)[C@@H]1C[C@H](CC(=O)O)C1(C)C,0[11.5 µM],-,0[11.5 µM],0[11.4 µM],0[9.17 µM],0[11.4 µM]
O=C1C2=CC[C@@H]3C(=O)N(c4ccc(F)cc4F)C(=O)[C@H]3[C@H]2[C@H](O)[C@H]2O[C@H]12,0[11.5 µM],-,0[11.5 µM],-,-,0[11.4 µM]
COc1ccc(N2C(=O)CC(Nc3ccc(C)cc3)C2=O)cc1 (configuration not stated),-,-,-,0,-,-
SMILES,Casp7 inh,USP2a inhib,Casp1 inh,15-hLO-2 inh,UbGFP stabilizer,ALOX15 inhib
O=C(O)CCc1c2ccc(=O)c(O)c-2oc2c(O)c(O)ccc12,0[11.5 µM],-,0[11.5 µM],?,0[9.17 µM],3.2µM
CCN(CC)C(C)CN1c2ccccc2Sc2ccccc21 (configuration not stated),0,0,0,13µM,-,25µM
COc1ccc(C2CC(=O)N3CN(c4ccccc4F)CSC3=C2C#N)cc1OC (configuration not stated),?,-,?,?,0,0.32µM
CCCN1C(=O)c2cc(C(=O)NC3CCCCCC3)ccc2C1O (configuration not stated),0,-,0,0,0,0
C[C@@H]1C(=O)O[C@@H]2C[C@@]34[C@H]5C[C@@H](C(C)(C)C)[C@@]36[C@@H](OC(=O)[C@@H]6O)O[C@]4(C(=O)O5)[C@@]12O,-,-,-,-,0,-
C=C1CC[C@@H](O)C/C1=C/C=C1\CCC[C@]2(C)[C@@H]1CC[C@H]2[C@@H](C)/C=C\[C@@H](C)C(C)C,-,-,-,-,0,-
O=c1c2ccccc2sn1-c1cc(S(=O)(=O)N2CCOCC2)ccc1N1CCOCC1,0,0,0,0.5µM,0,16µM
